Molecules are shown by their SMILES. Among all 290,000 compounds or so, about 11,000 (3.8%) were called active. This excerpt belongs to a sample that is enriched for actives. Values without a mark were called inactive.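 The calls were made as follows: active = mean replicate inhibition above about 79%, with every replicate also reaching it (limit read from the data); inconclusive = only one of the two criteria met; inactive = mean below limit and not every replicate reaching it.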

Chain of FAD-linked sulfhydryl oxidase ALR (Homo sapiens) (P55789 whole entry, looked up): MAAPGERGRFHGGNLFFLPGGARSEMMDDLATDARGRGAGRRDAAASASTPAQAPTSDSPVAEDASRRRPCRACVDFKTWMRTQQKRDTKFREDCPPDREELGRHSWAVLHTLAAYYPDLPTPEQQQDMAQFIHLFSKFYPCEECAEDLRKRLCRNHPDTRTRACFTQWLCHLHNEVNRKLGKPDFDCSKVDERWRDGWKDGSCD

The assay addresses FAD-linked sulfhydryl oxidase ALR (Homo sapiens) (UniProt P55789). Briefly: inhibitors of human ALR sulfhydryl oxidase, primary screen, biochemical, H2O2 detection, HRP-luminol luminescence, single point (AID 485317). Particulars: purified ALR, DTT oxidation, stronger effect = higher value, concentration not given here.
Consider `Cc1ccc(CNC(=O)c2cccc3c2C(=O)c2ccc(N4CCC(C)CC4)cc2S3(=O)=O)cc1`, for which the inhibition was 3.52%.

`CCN(CC(=O)Nc1c(F)cccc1F)C(=O)c1ccc(-c2ccccc2)cc1`: the inhibition is -12%.

As for `CCN(CC)c1ccc2c(Nc3ccccc3)c(C=O)c(=O)oc2c1`, the inhibition is 1.6%.

Regarding `Cc1oc2nc(SCC(=O)NCc3cccnc3)nc(N)c2c1C`, the inhibition is -4.94%.

For `COc1ccc(CNCCCO)cc1OC`, the inhibition was 1.87%.

As for `CCC(CC)NC(=O)/C=C/c1cccc([N+](=O)[O-])c1`, the inhibition is -3%.

For the compound `Cc1ccsc1C(=O)N[C@@H](C)c1nnc2ccccn12`, the inhibition is -3.18%.

As to `CCN1C(=O)[C@H]2[C@@H](c3ccc(-c4ccc(F)cc4)cc3)N[C@@](Cc3ccccc3)(C(=O)OC)[C@H]2C1=O`, the inhibition was -2.13%.

On to `Cc1cc(C)cc(OCC(=O)O/N=C(\N)Cc2ccc([N+](=O)[O-])cc2)c1`, for which the inhibition was 98.4% (active).

With `CCOC(=O)CSC1=C(C#N)C(c2ccco2)C(C(=O)OCc2ccccc2)=C(C)N1` (stereo not given), the inhibition is -2.61%.

Take `COc1cccc(NC(=O)C(=O)c2cn(CC(=O)N3CCOCC3)c3ccccc23)c1`: the inhibition is 4.42%.

Regarding `COC(=O)N/N=C/c1ccc(/C=N/NC(=O)OC)cc1`, the inhibition is -1.28%.

For `COc1ccc(Oc2cn[nH]c2-c2ccc(OC)cc2O)cc1`, the inhibition is 97.1% (active).

Consider `Cc1ccc(NC(=O)c2cccc(S(=O)(=O)N3CCCc4ccccc43)c2)nc1`, for which the inhibition was -1.14%.

In the case of `Cc1ccc2nc(/C(C#N)=C\c3ccc(OC(=O)c4cccs4)cc3)[nH]c2c1`, the inhibition was -13.7%.

Turning to `C/C(CC(=O)Nc1cccc(C(F)(F)F)c1)=N\NC(=O)C(=O)NCC(C)C`, the inhibition is -10.3%.

In the case of `O=c1oc2ccccc2cc1-c1csc(Nc2ccc(O)cc2)n1`, the inhibition is 32.6%.

With `O=C(NCCS(=O)(=O)N1CCN(c2ccccc2)CC1)c1ccco1`, the inhibition is 4.33%.

For `c1ccc(-c2cnc(CN3CCN(c4ccccc4)CC3)o2)cc1`, the inhibition is 88.2% (active).

Take `C=CCNC(=S)NNc1ncnc2sc3c(c12)CC(C)(C)OC3`: the inhibition is 98.8% (active).

Consider `COc1ccccc1C(=O)OCC(=O)Nc1cccc(S(=O)(=O)NC2=NCCCCC2)c1`, for which the inhibition is 14.6%.

Turning to `Cc1ccc(N=C2NC(=O)/C(=C/C=C/c3ccco3)S2)cc1C`, the inhibition is 88.6% (active).

On to `Cc1ccccc1C(=O)Nc1ccc(N2CCCCCC2)cc1`, for which the inhibition was 68.7%.

Turning to `COc1ccc([N+](=O)[O-])cc1-c1nc2ccccc2nc1-c1ccccc1`, the inhibition is -10.3%.

Regarding `C=CCC[C@H](Cc1ccc(F)cc1)C(=O)OC[C@@H](Cc1c[nH]c2ccccc12)NC(=O)[C@H](CC=C)CC(=O)N[C@H](CO)Cc1ccccc1`, the inhibition is 1.04%.

On to `CC1CN(C(=O)COC(=O)c2cccc(NS(=O)(=O)c3ccccc3)c2)CC(C)O1` (stereo not given), for which the inhibition was 2.21%.

For `COc1ccccc1NC(=O)CSc1nnc(Cn2nnc(-c3ccccc3)n2)n1-c1ccccc1`, the inhibition was -1.41%.

Consider `Nc1ccc(Nc2ccccc2)cc1`, for which the inhibition is -2.25%.

Take `COc1ccc(C2(C)ON(c3ccccc3C(F)(F)F)C2=O)cc1` (stereo not given): the inhibition was 1.44%.

In the case of `CC(C)(C)Oc1ccccc1Nc1nc(NCCO)nc(N2CCCC2)n1`, the inhibition is 6.57%.

Regarding `CCOc1ccc(S(=O)(=O)Nc2cccc(C(=O)NCC3(N4CCCCC4)CCCCC3)c2)cc1`, the inhibition was -4.42%.

As for `COc1ccc(N2CCC(N3CCN(C)C(CCO)C3)CC2)cc1` (stereo not given), the inhibition was 86.4% (active).

Regarding `COc1cccc(NC(=O)COC(=O)c2ccc3ccccc3n2)c1`, the inhibition is -1.64%.

As for `COc1ccc(Nc2ccc([N+](=O)[O-])cn2)cn1`, the inhibition was -22.9%.

Turning to `CN(CC(=O)NC1CCN(Cc2ccccc2)CC1)S(=O)(=O)c1ccc(Cl)s1`, the inhibition was -2.03%.

`COc1cc(OC)cc(C(=O)NNC(=O)CNC(=O)c2ccc(Br)o2)c1`: the inhibition was 7.85%.

Consider `COc1cccc(-c2nn(-c3ccccc3)cc2/C=C(\C#N)C(=O)NCCCn2ccnc2)c1`, for which the inhibition was -6.12%.

As for `COC(=O)c1c(-c2ccc(C)cc2)csc1N`, the inhibition was 97.8% (active).

Turning to `CN(C)c1ccc(/C=N\S(=O)(=O)c2ccccc2)cc1`, the inhibition was 0.19%.

Take `CN1C(=O)/C(=C\c2ccc(-c3ccccc3)o2)SC1=S`: the inhibition is -6.32%.

Take `CCOC(=O)c1ccccc1NC(=O)CSc1nc2ccccc2c(=O)[nH]1`: the inhibition is -0.524%.

As for `CC(=O)C12CC(C)=C(C)CC1CC1C3CCC4=CC(=O)CCC4(C)C3CCC12C` (stereo not given), the inhibition is -1.17%.

For the compound `CCC(CO)Oc1cc(NC(=O)c2cccc3ccccc23)c2ncn(C(C)C)c2c1` (stereo not given), the inhibition was -21.2%.

As for `COC(=O)CNS(=O)(=O)c1ccc(OC)cc1`, the inhibition is -8.89%.

With `Cc1ccc(C(=O)N/C(=C/c2cccs2)C(=O)N2CCCCC2)cc1`, the inhibition was 88.2% (active).

For the compound `Cc1[nH]c2ccccc2c1/C=N/NC(=O)CNC(=O)c1ccc2c(c1)OCO2`, the inhibition is -4.62%.

`Cc1cccc(N2CCN(c3ccc(NC(=O)/C=C\C(=O)O)cc3)CC2)c1`: the inhibition is 99% (active).

Consider `COc1ccc(C(=NN)c2ccc(OC)cc2)cc1`, for which the inhibition is 0.931%.

`Fc1ccc(NC(=S)N2CCc3[nH]c4ccccc4c3C2)cc1`: the inhibition is 3.4%.

On to `CN(CC(=O)NCCc1ccc(S(N)(=O)=O)cc1)CC(=O)Nc1ccc(Cl)cc1`, for which the inhibition is -9.18%.

With `O=C(COC(=O)COc1cc(Cl)c(Cl)cc1Cl)NC1CC1`, the inhibition was -25.6%.

As for `CC(=O)NCCn1c(SCC(=O)Nc2ccc(C)cc2)nc2ccccc2c1=O`, the inhibition is -3.53%.

Take `COc1ccc(N2CCN(C(=O)/C(C#N)=C/c3ccccc3)CC2)cc1`: the inhibition was 33.6%.

For the compound `Cc1nc2ccccn2c(=O)c1NC(=O)c1cccs1`, the inhibition was -1.56%.

For the compound `CC(C)(C)OC(=O)Nc1ccc([C@@H](NC(=O)OC(C)(C)C)C(=O)OC(C)(C)C)cc1`, the inhibition is 2.09%.

For the compound `Cc1ccccc1NC(=O)Cc1nc(COC(=O)c2cccnc2Cl)cs1`, the inhibition is 31.8%.

Consider `COc1ccccc1-c1sc2ccccc2c1C#CC1(O)CCCCC1`, for which the inhibition is -3.52%.

Consider `CCCCn1c(-c2cccc(C)c2)nc2cc3[nH]c(=O)c(C(C)C)nc3cc21`, for which the inhibition is -32.5%.

Take `CC(C#N)OC(=O)c1cccnc1SCC(=O)Nc1ccc2c(c1)OCO2` (stereo not given): the inhibition was -10.2%.

As to `COC(=O)c1c(NC(=O)c2ccccc2F)sc2c1C(C(=O)OC)CC2` (stereo not given), the inhibition was 1.9%.

Turning to `Cc1occc1C(=O)N/N=C/c1ccc(-c2cccc([N+](=O)[O-])c2)o1`, the inhibition was -4.94%.

For `C#CCOc1ccc(/C=C2/C(=O)NN(c3ccccc3)C2=O)cc1OC`, the inhibition is 66.4%.

As to `O=C1C=CN2CCCC2CC1` (stereo not given), the inhibition was -8.59%.

As for `O=C(CSc1ncn[nH]1)Nc1ccc(Br)cc1Br`, the inhibition was -5.94%.

With `Clc1ccc(CN2CCN(/N=C/c3cccnc3)CC2)cc1`, the inhibition was 14.2%.

On to `CCc1sc(C(=O)N2CCN(CC(=O)Nc3cccc(F)c3)CC2)cc1C`, for which the inhibition is -6.06%.

For `COc1ccccc1C(=O)Nc1nc2nc(-c3ccccc3)cc(=O)n2[nH]1`, the inhibition is 97.8% (active).

As for `CC(OC(=O)CCCc1c[nH]c2ccccc12)C(=O)Nc1ccc(S(N)(=O)=O)cc1` (stereo not given), the inhibition was 81.6% (active).

Consider `COC(=O)c1c(-c2ccsc2)oc2ccc(-c3cc(OC)c(OC)c(OC)c3)cc12`, for which the inhibition is -1.82%.

Regarding `COc1cc(C=O)c(Br)cc1OCC(=O)NCc1ccccc1`, the inhibition is -3.31%.

For the compound `COc1ccccc1C(CNC(=O)c1ccc(C)c(S(=O)(=O)N2CCCCC2)c1)N(C)C` (stereo not given), the inhibition was -5.4%.

As for `COc1ccccc1NC(=O)/C=C/C(=O)O`, the inhibition is -9.66%.

Consider `NC(=O)c1c(NC(=O)CSc2nnc(-c3ccco3)n2N)sc2c1CCCC2`, for which the inhibition is 9.78%.

Consider `O=c1oc(-c2ccco2)nc2sc3c(c12)CCCCC3`, for which the inhibition was 88.4% (active).

Consider `COc1ccccc1C(=O)NCC(=O)NCCSc1ccc(Br)cc1`, for which the inhibition was -5.14%.

Turning to `CC(=O)Nc1cccc(-c2csc(Nc3cccc(C)n3)n2)c1`, the inhibition is -4.7%.

In the case of `S=c1[nH]nc(-c2ccco2)n1/N=C/c1ccccc1`, the inhibition was 94.9% (active).

`[O-][n+]1ccc(OCc2ccccc2)cc1`: the inhibition is -3.31%.

Regarding `NCCN1CCN2C(=O)CN(C(=O)c3ccccc3)CC12` (stereo not given), the inhibition was 1.22%.

Regarding `O=C(/C=C/Sc1ncn[nH]1)c1ccc(Cl)cc1`, the inhibition is 98.6% (active).

For `Nc1nc(SCC(=O)Nc2ccc(Cl)cc2C(F)(F)F)n[nH]1`, the inhibition was 0.457%.

With `CC(C)(C)C(=O)OCc1nc(-c2ccc(O)c(O)c2)cs1`, the inhibition is 99.4% (active).

Consider `CN(C)c1ccc(/C=N/NC(=O)c2ccc(Cn3cc(Br)cn3)o2)cc1`, for which the inhibition was 98.5% (active).

Consider `Cc1csc(NC(=O)CSc2nc(=O)cc(N)n2-c2ccc(F)cc2)n1`, for which the inhibition was 91.6% (active).

For the compound `COc1ccc(F)cc1C(=O)COC(=O)c1n[nH]c(=O)c2ccccc12`, the inhibition was -1.76%.

Take `CCN1C(=O)[C@@H]2[C@@H](c3ccc(-c4ccccc4)cc3)N3CCCC[C@@]3(C(=O)OC)[C@@H]2C1=O`: the inhibition was -1.67%.

For `Cc1nc2ccc(NC(=O)c3cccc(S(=O)(=O)N4CCOCC4)c3)cc2s1`, the inhibition was -4.99%.

On to `CC(=O)Nc1cccc(NC(=O)CSc2nccn2Cc2ccc(F)cc2)c1`, for which the inhibition was 98.1% (active).

As to `S=c1[nH]nc(-c2cc(-c3ccsc3)n[nH]2)n1-c1ccccc1`, the inhibition was 67.2%.

`CC(C)NC(=O)N1CCN(c2ccncc2S(=O)(=O)N2CCCCC2)CC1`: the inhibition is -2.12%.

Take `CCOC(=O)NN1C(=O)c2ccccc2NC1c1cccc(O)c1` (stereo not given): the inhibition was -18.3%.

As to `CCCC(=O)N1CCc2[nH]c3ccccc3c2C1`, the inhibition was -30.4%.

With `CCn1c(SCC(=O)N/N=C/c2ccncc2)nc2ccccc21`, the inhibition is -3.78%.

For `CC1(c2ccccc2)NC(=O)N(CC(=O)Nc2cc(Cl)ccc2N2CCOCC2)C1=O` (stereo not given), the inhibition was 13.2%.

Consider `O=C1C=C(c2ccnc3cc(Cl)ccc23)C[C@@H](c2ccc3c(c2)OCO3)C1`, for which the inhibition was -0.313%.

Broadly, the inhibition is the relative decrease from the control value, in per cent.

For the origin of these results see PubChem BioAssay AID485317 (Broad Institute, 2010).
